Results filed as inconclusive are left out. A call without a number means that no potency is given here. The source holds several records for some structures; these can differ, active in one and inactive in another. Activity calls are given as the source filed them. Calls follow the shape of the dose curve; as a rule, active = well fitted cell-killing curve with a large enough effect in the repeat runs; inconclusive = weak or mixed curves, or effect the other way; inactive = no such curve, though single readings can be large or run the other way.
Potency is read from the fitted curve at half-maximal effect.

The assay in a line: Caspase-3/7 induction in CHO-K1 cells by small molecules, qHTS cell viability counter screen (AID 1346979). Also: nearly all actives have a fitted effect of over 35% in size. As to conditions: CellTiter-Fluor fluorescence, 17 h; series mostly up to 92.4 µM; activity change, negative = cytotoxicity: at the top concentration. The text has this:
National Center for Advancing Translational Sciences [NCATS]
NIH Chemical Genomics Center [NCGC]
U.S. Environmental Protection Agency [EPA]
National Institutes of Environmental Health Sciences [NIEHS]
National Toxicology Program [NTP]
U.S. Food and Drug Administration [FDA]
Apoptosis is a process of programmed cell death and plays a central role in the development of multicellular organisms. It is a highly regulated process and induces cell death by activating caspases, which are the members of cysteine aspartic acid-specific protease (caspase) family. Caspases involved in apoptosis are classified by their mechanism of action as initiator caspases (caspase-2, -8, -9 and -10) and executioner caspases (caspase-3, -6, and -7). Inhibition of apoptosis results in number of cancers, autoimmune diseases, inflammatory diseases and viral infection. To identify small molecule compounds that induce apoptosis, a homogeneous, luminescent Caspase-Glo 3/7 assay was used. Wild type CHO-K1 cells were used to screen Tox21 libraries for identifying caspase-3/7 activity inducers. Also cytotoxicity of the compounds was tested in parallel by measuring the cell viability using CellTiter-Fluor assay system in the same wells.
Tox21 Assay Protocol Summary:
CHO-K1 cells were dispensed at 1,500 per well in 5uL of culture medium into white solid bottom 1536-well plates (Corning Life Sciences, Corning, NY) using a Multidrop Combi (Thermo Scientific, Waltham, MA) dispenser. The assay plates were incubated at 37 C and 5% CO2 for 5hr, and then 23nL of compounds dissolved in DMSO and positive control were transferred using a Pintool station (Wako, San Diego, CA). The assay plates were incubated at 37C and 5% CO2 for 17hr. For cytotoxicity read, after 16hr incubation at 37C, 1uL CellTiter-Fluor reagent (Promega Corporation, Madison, WI) was added to each well of the assay plates using Flying Reagent Dispenser (FRD, Aurora Discovery, San Diego, CA). After 1hr incubation at 37C and 5% CO2, the fluorescence signal was quantified using a ViewLux plate reader (PerkinElmer, Shelton, CT).
Consider `CN(C)CCOCCN(C)C`, for which the Potency entry is “inactive”.

For `CC1=CCC2CC1C2(C)C` (stereo not given), the Potency result was “inactive”.

As for `O=C(OCCOCCOC(=O)c1ccccc1)c1ccccc1`, the Potency entry was “inactive”.

As for `CC(C)(C)[C@@H](O)[C@@H](Cc1ccc(Cl)cc1)n1cncn1`, the “activity change, negative = cytotoxicity” value is -7.77% (inactive).

`CC(c1cc2ccccc2s1)N(O)C(N)=O` (stereo not given): the Potency result was “inactive”.

Consider `COS(C)(=O)=O`, for which the Potency result is “inactive”.

`CCc1cccc(C)c1N`: the Potency result is “inactive”.

In the case of `O=C(O)CC(C(=O)O)C(CC(=O)O)C(=O)O` (stereo not given), the “activity change, negative = cytotoxicity” value was 2.38% (inactive).

`CC1=CC(=O)NS(=O)(=O)O1`: the Potency result is “inactive”.

On to `O=S1(=O)CC=CC1`, for which the Potency was 29.6 µM (active) and inactive.

As to `CCCCN(CCCC)CCCC`, the Potency result was “inactive”.

For the molecule `Cc1ccc(S(N)(=O)=O)cc1`, the Potency entry is “inactive”.

On to `NNc1nncc2ccccc12`, for which the activity change, negative = cytotoxicity is -0.255% [at 19 µM] (inactive) and the Potency is 43.3 µM (active).

As to `CCCCCCCCCCCCS`, the Potency entry was “inactive”.

Consider `CC(C)c1ccc(S(=O)(=O)O)cc1`, for which the Potency result is “inactive”.

Regarding `O=C(CC(C(=O)OC1CCCCC1)S(=O)(=O)O)OC1CCCCC1` (stereo not given), the Potency result was “inactive”.

Turning to `CCCCCCCCCCCCCCCO`, the Potency is 24.5 µM (active) and inactive.

As to `O=C=NCCCCCCN=C=O`, the Potency is 53.3 µM (active) and inactive.

With `CCCCCCCCC/C=C/CC1CC(=O)OC1=O` (stereo not given), the Potency result is “inactive”.

Consider `CCCCCCCCCCCCc1ccccc1`, for which the Potency entry is “inactive”.

In the case of `CC(=O)Nc1ccccc1`, the Potency entry was “inactive”.

With `C#C[C@]1(O)CC[C@H]2[C@@H]3CCC4=CC(=O)CC[C@@H]4[C@H]3CC[C@@]21C`, the Potency was 61.1 µM (active).

In the case of `CCCCCC(N)=O`, the “activity change, negative = cytotoxicity” value was -1.11% (inactive).

On to `CC(=O)CC(=O)Nc1ccccc1C`, for which the Potency entry was “inactive”.

Consider `C#CCN(C)Cc1ccccc1`, for which the Potency entry was “inactive”.

On to `O=P(OC(CCl)CCl)(OC(CCl)CCl)OC(CCl)CCl`, for which the Potency is 30.5 µM (active).

Consider `Fc1ccc(Br)cc1`, for which the Potency result is “inactive”.

Consider `O=C(O)c1cc(C(=O)O)cc(S(=O)(=O)O)c1`, for which the Potency entry was “inactive”.

For `CCCCC(CC)COC(=O)CS` (stereo not given), the Potency result is “inactive”.

Turning to `CCc1ccc(CCOc2ccc(CC3SC(=O)NC3=O)cc2)nc1` (stereo not given), the “activity change, negative = cytotoxicity” value was -9.24% [at 42.5 µM] (inactive).

With `ON=C1CCCCC1`, the Potency entry is “inactive”.

Take `O=C(O)CCCCCCCCCCC(=O)O`: the Potency result was “inactive”.

For the molecule `CN(C)CCC(c1ccc(Cl)cc1)c1ccccn1` (stereo not given), the “activity change, negative = cytotoxicity” value is -9.62% (inactive).

With `CCCCC(CC)COC(=O)CCCCC(=O)OCC(CC)CCCC` (stereo not given), the Potency result is “inactive”.

As for `O=[N+]([O-])c1ccc(/C=C/c2ccc([N+](=O)[O-])cc2S(=O)(=O)O)c(S(=O)(=O)O)c1`, the “activity change, negative = cytotoxicity” value is -10.8% (inactive).

Regarding `OCCOCCN1CCN(C2=Nc3ccccc3Sc3ccccc32)CC1`, the Potency result was “inactive”.

In the case of `OC[C@H]1O[C@@](CO)(O[C@H]2O[C@H](CO)[C@@H](O)[C@H](O)[C@H]2O)[C@@H](O)[C@@H]1O`, the Potency result is “inactive”.

`c1c[nH]cn1`: the “activity change, negative = cytotoxicity” value is -4.06% (inactive).

Consider `CCCCCCCC(=O)OC`, for which the Potency entry is “inactive”.

The record behind these values is PubChem BioAssay (Tox21).
